# Source: PubChem (The Scripps Research Institute Molecular Screening Center)
# Most compounds without a hit are left out; they make up all but 2% or so of the library.
# CHRM4 PAM: human M4 muscarinic receptor positive allosteric modulators, primary screen, CHO-K1 cells, Fluo-8 calcium fluorescence; Muscarinic acetylcholine receptor M4 (Homo sapiens), P08173; CHO-K1 hM4/Gqi5, ACh EC20; 0% = ACh EC20, 100% = maximal ACh; activation, % at 3 µM; actives 0.4% (n = 360,000);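 active = activation above its plate's cutoff, the mean activation of sample wells plus 3 SD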
# Target sequence (P08173 whole entry, looked up): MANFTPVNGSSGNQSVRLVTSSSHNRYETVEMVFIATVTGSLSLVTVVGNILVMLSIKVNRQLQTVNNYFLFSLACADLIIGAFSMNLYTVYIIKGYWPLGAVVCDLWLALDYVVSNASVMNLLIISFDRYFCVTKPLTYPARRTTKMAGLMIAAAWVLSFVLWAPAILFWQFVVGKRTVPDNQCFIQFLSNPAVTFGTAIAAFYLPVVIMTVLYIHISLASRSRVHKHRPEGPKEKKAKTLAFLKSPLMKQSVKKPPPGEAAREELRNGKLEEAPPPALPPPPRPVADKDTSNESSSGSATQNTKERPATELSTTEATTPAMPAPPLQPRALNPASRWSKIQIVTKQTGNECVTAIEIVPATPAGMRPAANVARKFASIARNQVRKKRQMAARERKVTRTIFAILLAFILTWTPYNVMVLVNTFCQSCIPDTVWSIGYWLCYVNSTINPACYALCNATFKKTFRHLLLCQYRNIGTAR
# CHO-K1 Ca PAM: nonselective calcium activators in parental CHO-K1 cells, primary screen, counter-screen for M1 PAM project, cell-based, Fluo-8 calcium fluorescence, full deck, 1536-well; ATP EC20; 0% at ATP EC20, 100% at ATP max; activation, % at 3 µM; actives 0.02% (n = 360,000);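 active = activation above the run cutoff, the mean activation of all test compounds plus 3 SD, cut at about 40% in these data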;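 also: peak over basal fluorescence ratio in a 140 s read after ATP addition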
# M4 antag: human M4 muscarinic receptor antagonists, primary screen, CHO cells, Fluo-8 calcium fluorescence | Muscarinic acetylcholine receptor M4 (Homo sapiens), P08173 | CHO-hM4 cells, ACh EC80 | inhibition, % at 3 µM | actives 0.73% (n = 360,000);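 active = inhibition above its plate's cutoff, the mean inhibition of sample wells plus 3 SD, cut at about 27% in these data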;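 also: 0% = acetylcholine EC80 with DMSO and 100% = DMSO without agonist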
# CHRM4 agonist: human M4 muscarinic receptor agonists, primary screen, CHO-K1 cells, Fluo-8 calcium fluorescence. actives 0.14% (n = 360,000). CHO-K1 hM4/Gqi5; vehicle 0%, full acetylcholine response 100%. activation, % at 3 µM. AID 624127, 2012. Muscarinic acetylcholine receptor M4 (Homo sapiens), P08173;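 active = activation above the run mean over all test wells plus 3 SD, cut at about 32% in these data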;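 also: peak over basal fluorescence ratio per well then scaled between controls; 0% = DMSO wells and 100% = acetylcholine at EC100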
# CHO-K1 Ca antag: M1 antagonist counterscreen hit in parental CHO-K1 cells. ATP-induced calcium, Fluo-8 fluorescence. actives 0.6% (n = 360,000). inhibition, % at 3 µM. AID 602250;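 active = inhibition above a per-plate cutoff, the plate's mean sample inhibition plus 3 SD, cut at about 24% in these data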;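 also: 0% = DMSO plus EC80 ATP and 100% = DMSO alone without ATP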
# M1 ag parental: counter-screen for M1 agonists: effect in parental CHO-K1 cells. Fluo-8 calcium fluorescence; scaled to maximal ATP response, vehicle zero. activation, % at 3 µM. actives 0.48% (n = 360,000); in the data active = activation above about 15%;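 also: untransfected CHO-K1 host cells lacking M1 receptor as counterscreen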
# Active calls of the source: *.
SMILES,CHRM4 PAM,CHO-K1 Ca PAM,M4 antag,CHRM4 agonist,CHO-K1 Ca antag,M1 ag parental
O=C(NC1CC2CCCC(C1)N2C(=O)Nc1ccccc1)C1CC1 (centres undefined),2.8,16.9,-5.5,0.6,-19.8,2.2
CCCOc1ccc(Cn2cnc3ccccc32)cc1,-11.8,4.4,15.0,5.6,25.1*,3.5
CCOC(=O)C1CCC(CNCc2ccc(Cl)cc2)CC1 (centres undefined),-14.0,27.4,41.9*,2.5,-13.9,1.3
CSc1ccc(S(=O)(=O)NCC(=O)OCC(=O)NCc2cccs2)cc1[N+](=O)[O-],1.3,-5.8,-0.5,3.9,0.7,1.1
COc1cc2c(cc1CN1CCN(C(=O)c3cc(OC)c(OC)c(OC)c3)CC1)OCO2,-0.3,5.1,-13.4,0.1,-13.1,-0.4
CCOC(=O)N1CCN(c2c(-c3ccc(C(C)C)cc3)c(=O)c2=O)CC1,-8.6,-7.3,5.4,-1.5,26.2*,-0.9
CN1CCN([C@H]2CS(=O)(=O)N[C@@H]2COCc2ccccc2)CC1,-2.2,-7.6,1.2,0.3,23.5,-0.1
Cc1cccnc1C(NC(=O)C1CCN(Cc2ccc(Oc3ccccc3)cc2)CC1)c1ccccc1 (centres undefined),-13.2,1.5,29.4*,2.8,0.5,0.5
CCOC(=O)C1CCN(C(=O)CCC(=O)NCCc2ccc(Cl)cc2)CC1,-4.2,15.8,1.2,0.4,-10.1,1.0
Cc1nc2sc(C(=O)c3ccccc3)c(N)c2c(C)c1C,13.3,11.3,67.2*,68.6*,-17.0,0.7
Cc1ccc(-c2noc(-c3ccno3)n2)cc1,30.6*,-6.1,-1.2,1.2,-13.3,-0.2
C=CCC1(CC=C)CCCN1C(=O)C1CCC(=O)N(Cc2ccc(Cl)cc2)C1 (centres undefined),-6.3,3.6,-7.0,1.2,-2.8,0.2
CC(C)c1ccc(C2NC(=S)NC3=C2C(=O)CCC3)cc1 (centres undefined),-31.4,1.4,26.8*,0.2,1.6,0.3
Cc1cc(Oc2ccccc2)nc(NCc2ccccc2)n1,20.1,-2.1,0.8,-0.6,37.8*,1.1
COc1ccc(C(=O)NCCSCc2ccccc2C)cc1,0.2,-8.3,5.0,-0.2,30.4*,-0.1
Cc1ccccc1S(=O)(=O)NC(=O)C1(C)CCN1C(=O)CC(c1ccccc1)c1ccccc1 (centres undefined),-0.5,6.4,-3.0,0.3,0.1,0.0
CCC(Sc1nc2ccccc2[nH]1)C(=O)Nc1cc(C)on1 (centres undefined),6.0,15.4,7.1,1.1,-1.3,0.8
Cc1nccc(-c2cc(-c3ccc(Cl)cc3Cl)no2)n1,-6.8,14.8,-0.1,13.7,-5.0,5.2
C=CCN(C(=O)c1csnn1)C(C(=O)NC1CCCC1)c1cccs1 (centres undefined),-1.1,-8.5,7.2,0.8,-3.8,-0.5
Cn1c(=O)c2c(-c3ccccc3)n(-c3ccc(N)cc3)cc2n(C)c1=O,5.0,6.5,-3.6,2.1,-16.0,0.5
C/C(=N/NC(=O)CNC(=O)c1ccccc1F)c1ccc2c(c1)CCCC2,-3.1,-4.1,7.8,0.4,0.4,-0.3
O=C(c1ccc(Cl)c(S(=O)(=O)N2CCOCC2)c1)N(Cc1ccco1)Cc1cccs1,-8.1,-3.3,-3.5,11.5,-6.4,4.7
COc1cc(CN2CCN(C(c3ccccc3)c3ccccc3)CC2)cc(OC)c1OC,-16.7,-2.8,44.8*,-2.1,7.5,2.2
CC(C)c1ccccc1OCC(=O)N(C)CC(=O)Nc1ccc(F)cc1,-0.5,11.2,-10.0,3.8,4.1,2.9
CC(=O)OCCCNc1cc(Sc2ccc(Cl)cc2)c2nonc2c1[N+](=O)[O-],22.4*,6.7,16.7,0.7,10.6,-0.1
SMILES,CHRM4 PAM,CHO-K1 Ca PAM,M4 antag,CHRM4 agonist,CHO-K1 Ca antag,M1 ag parental
COc1ccc(CCN(C)C(=O)CN2C(=O)NC3(CCCc4ccccc43)C2=O)cc1OC (centres undefined),27.0*,-20.6,-29.1,2.5,-11.1,-0.1
NC(=O)C1CCN(c2ccc(S(=O)(=O)N3CCC(Cc4ccccc4)CC3)cn2)CC1,-2.1,7.9,0.4,5.0,4.8,19.3*
COc1cccc(N2CCN(C(=O)c3cccc(NC4=NC5CS(=O)(=O)CC5S4)c3)CC2)c1 (centres undefined),-0.9,-5.8,5.5,3.4,24.4*,4.8
COc1ccc(N2CCN(Cc3nc(N)nc(Nc4ccccc4OC)n3)CC2)cc1,10.1,9.1,26.7*,-0.6,-6.5,-0.1
CC(=O)c1ccc2c(c1)CCN2,2.8,2.6,-9.0,0.6,-4.4,0.8
C=CCNC(=O)C1CC1(c1cccc(C)c1)c1cccc(C)c1 (centres undefined),-0.1,5.8,-11.6,-0.9,1.9,0.1
Cc1ccc(Sc2cc(NCCCO)c([N+](=O)[O-])c3nonc23)cc1,5.7,16.6,-5.5,2.2,-12.1,1.9
CCN(CC)CCOC(=O)c1ccccc1Br,-9.5,8.6,-3.9,0.7,1.3,0.6
O=C(Nc1ccc(S(=O)(=O)N2CCCCC2)cc1)c1ccc(CN2CCc3ccccc3C2)cc1,-15.6,-4.0,40.4*,8.5,33.2*,0.2
Cc1ccc(-c2onc3ccc(C(=O)O)cc23)cc1,0.0,7.4,3.4,0.3,2.7,18.9*
C[C@@]12C(=O)Nc3ccc(Cl)cc3C(=O)N1[C@H]1c3ccccc3OC[C@@H]1[C@@H]2c1ccccc1,-6.7,10.9,41.0*,0.3,-12.1,0.4
C=CCNC(=S)Nc1c(N)n(C)c(=O)n(C)c1=O,21.6,12.0,1.0,0.9,-16.4,0.3
COc1cc(OC)cc(C(=O)N2CCN(S(C)(=O)=O)CC2)c1,27.7*,15.0,-2.2,1.6,-5.5,0.2
COCCCNc1ccn2nc(-c3ccc(Cl)cc3)cc2n1,-4.6,-4.3,-18.3,6.9,24.1*,1.6
c1ccc(-c2noc(-c3ccno3)n2)nc1,16.9,15.2,-17.7,-0.1,-19.8,1.2
COc1ccc(OC)c(NC(=O)Nc2ccc(Cl)cc2)c1,-0.9,-11.8,10.5,8.5,8.1,1.0
COc1cccc(/C=N/N2C(=O)CSC2=S)c1O,2.5,-8.5,9.9,0.8,8.2,0.1
O=S(=O)(Nc1ncn[nH]1)c1ccc2ccccc2c1,-2.5,4.2,-2.4,-0.2,-7.4,0.1
NC(=O)N/N=C/c1c(F)cccc1F,23.0*,14.9,-2.4,0.7,-1.8,0.6
O=C(COC(=O)/C=C/c1ccc(Cl)cc1Cl)NCCC1=CCCCC1,11.0,-11.0,27.9*,1.1,8.7,0.2
O=C1NC[C@@H](CCCCN2C[C@H](Cc3ccccc3)N(CC3CCCCC3)C(=O)C2=O)N(CC2CCCCC2)C1=O,7.1,9.3,-12.4,58.9*,-18.3,35.3*
